Rows were chosen to be rich in hits. Some 2.3% of all compounds tested hit in one or more screens of this group.
CHO-K1 Ca antag: counter-screen for M1 antagonists: effect in parental CHO-K1 cells; inhibition, % at 3 µM; ATP-induced calcium, Fluo-8 fluorescence; actives 0.6% (n = 360,000);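 active = inhibition above a per-plate cutoff, the plate's mean sample inhibition plus 3 SD, cut at about 24% in these data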;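 note: 0% = DMSO plus EC80 ATP and 100% = DMSO alone without ATP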
CHRM1 PAM: human M1 muscarinic receptor positive allosteric modulators, primary screen, CHO-K1 cells, Fluo-8 calcium fluorescence, 1536-well | Muscarinic acetylcholine receptor M1 (Homo sapiens), P11229 | CHO-K1 hM1, ACh EC20; 0% = ACh EC20, 100% = maximal ACh | activation, % at 3 µM | actives 0.088% (n = 360,000); in the data active = activation above about 19%, passing the limit was not always enough
Target sequence (P11229 whole entry, looked up): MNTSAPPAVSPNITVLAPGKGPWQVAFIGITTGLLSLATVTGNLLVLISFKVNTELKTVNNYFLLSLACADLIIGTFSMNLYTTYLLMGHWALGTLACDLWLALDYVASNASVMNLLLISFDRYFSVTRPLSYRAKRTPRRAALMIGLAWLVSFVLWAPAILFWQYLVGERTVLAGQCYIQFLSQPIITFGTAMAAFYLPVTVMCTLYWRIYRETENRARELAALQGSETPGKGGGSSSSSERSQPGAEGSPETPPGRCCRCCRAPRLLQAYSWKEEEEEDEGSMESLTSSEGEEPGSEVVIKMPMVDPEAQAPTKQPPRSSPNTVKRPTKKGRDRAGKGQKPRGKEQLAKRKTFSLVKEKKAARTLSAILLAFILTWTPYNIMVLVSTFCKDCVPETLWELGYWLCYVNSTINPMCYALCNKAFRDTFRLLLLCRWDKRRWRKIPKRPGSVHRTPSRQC
CHRM1 antagonist: human M1 muscarinic receptor antagonists, primary screen, CHO-K1 cells, Fluo-8 calcium fluorescence, 1536-well | AID 588852, 2011 | inhibition, % at 3 µM | CHO-K1 hM1, ACh EC80 antagonist | actives 1.3% (n = 360,000);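 active = percent inhibition above its own plate's cutoff, namely the mean of that plate's compound wells plus 3 SD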;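 note: peak over basal fluorescence ratio during 140 s after agonist addition; 0% = ACh EC80 plus DMSO and 100% = DMSO alone without agonist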
M1 PAM parental: nonselective calcium activators in parental CHO-K1 cells, primary screen, counter-screen for M1 PAM project, cell-based, Fluo-8 calcium fluorescence, full deck, 1536-well | activation, % at 3 µM | ATP EC20; 0% at ATP EC20, 100% at ATP max | actives 0.02% (n = 360,000);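 active = activation above the run cutoff, the mean activation of all test compounds plus 3 SD, cut at about 40% in these data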;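 note: peak over basal fluorescence ratio in a 140 s read after ATP addition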
CHRM1 agonist: human M1 muscarinic receptor agonists, primary screen, Fluo-8 calcium fluorescence, CHO-K1 cells, HTS | actives 0.33% (n = 360,000) | AID 588814, 2011 | Muscarinic acetylcholine receptor M1 (Homo sapiens), P11229 | CHO-K1 hM1, agonist mode; 0% DMSO, 100% acetylcholine EC100 | activation, % at 3 µM;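 active = activation above the run's mean compound activation plus 3 SD, cut at about 16% in these data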;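 note: peak over basal fluorescence ratio within a 140 s kinetic read after compound addition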
CHO-K1 Ca ag: counter-screen for M1 agonists: effect in parental CHO-K1 cells | Fluo-8 calcium fluorescence; scaled to maximal ATP response, vehicle zero | AID 602248, 2012 | actives 0.48% (n = 360,000) | activation, % at 3 µM; in the data active = activation above about 15%;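 note: untransfected CHO-K1 host cells lacking M1 receptor as counterscreen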
* hit, by the source's call.

SMILES	CHO-K1 Ca antag	CHRM1 PAM	CHRM1 antagonist	M1 PAM parental	CHRM1 agonist	CHO-K1 Ca ag
O=C(/C=C/c1cccc(Cl)c1Cl)OCC(=O)N1CCOCC1	9	14	-8	-13	-3	0
C[C@H]1CN([C@@H](C)CO)C(=O)CCCn2nncc2CO[C@@H]1CN(C)Cc1ccccc1C(F)(F)F	-30	3	-7	14	-10	1
c1ccc(Nc2ccc3c4c(cccc24)CC3)cc1	40*	-10	52*	8	43*	40*
CC1CCN(CCCNC(=O)C2CCC(CNS(=O)(=O)c3cccc4nsnc34)CC2)CC1 (centres undefined)	-2	-23	65*	-3	-6	1
CCN(CC)c1ccc(/C=C2\C(=O)c3ccc(C(=O)O)cc3C2=O)cc1	22	-29	62*	-7	126*	38*
CN1CCN(C2=Cc3ccccc3Sc3cc(F)ccc32)CC1	-8	-20	80*	17	-4	1
Cc1cc(Cl)ccc1NC(=S)N1CCN(Cc2ccccc2)CC1	2	2	2	7	3	1
COc1ccc(OCC(=O)Nc2ccccc2C(=O)N2CCOCC2)cc1	4	6	-4	4	-1	17*
C=CC[C@H](CC(=O)N(CCO)Cc1ccccc1)C(=O)NC[C@H](OC(=O)[C@@H](CC=C)Cc1ccc(F)cc1)c1ccccc1	4	-28	43*	-1	-8	6
CN(CC(=O)NCc1ccccc1)CC(=O)Nc1ccc(Cl)c(C(F)(F)F)c1	-7	-4	15	13	13	13
O=C1CN(C(=O)c2ccccc2)C(c2ccccc2)c2cc(F)ccc2N1 (centres undefined)	-13	8	-8	-9	-9	4
CCOC(=O)C1(C)CCN1C(=O)/C=C/c1ccccc1 (centres undefined)	6	0	-5	-11	-2	1
Cc1ccc(C(=O)NCC(=O)N2CCC(Cc3ccccc3)CC2)cc1	-7	6	-14	10	-4	1
O=C(CSc1nnc(CNC(=O)c2cccs2)o1)Nc1ccccc1F	-9	15	-8	3	-2	1
CCOc1ccc(C(CC(=O)O)NC(=O)C(c2ccccc2)c2ccccc2)cc1OC (centres undefined)	-11	0	0	17	-5	1
COc1ccc(N2CCN(C(=O)Cn3nnc(-c4ccc(OC)c(OC)c4)n3)CC2)cc1	-11	1	-4	-5	-1	0
O=C(Nc1ncc(S(=O)(=O)c2ccc([N+](=O)[O-])cc2)s1)c1ccccc1F	-7	-17	32*	13	30*	3
N#CC(c1ccc(Cl)cc1)c1ccc2c(C(F)(F)F)cc(C(F)(F)F)nc2n1 (centres undefined)	24*	-5	22	9	3	10
COc1ccc(CCNC(=O)COc2cccc(-n3cnnn3)c2)cc1	3	4	-2	-24	-2	1
CSc1nnnn1CCn1nnnc1SC	36*	-3	-1	-10	-3	-1
CC1Oc2ccccc2C=C1/C=N/Nc1ccc(C(=O)O)cc1 (centres undefined)	-8	12	-15	8	1	0
Cc1c(C(=O)OCC(=O)NCc2ccco2)cccc1[N+](=O)[O-]	-10	4	3	10	-4	0
CC(C)(C)OC(=O)N1CCC(c2cc(=O)n3[nH]cc(C(=O)NC4CCCC4)c3n2)CC1	-9	26*	-5	-2	13	-1
CN(C)c1ccc(/C=C(/C#N)C(=O)Nc2nc3c(s2)CCN(Cc2ccccc2)C3)cc1	14	-15	24*	-3	19*	12
C#CCOCCOCCOCCNc1nc(N2CCN(C(=O)[C@H](CCCCN)n3cc([C@@H](N)CO)nn3)CC2)nc(N2CCN(C(=O)[C@H](CCCCN)n3cc([C@@H](N)CC(C)C)nn3)CC2)n1	-12	11	-1	1	-2	0
SMILES	CHO-K1 Ca antag	CHRM1 PAM	CHRM1 antagonist	M1 PAM parental	CHRM1 agonist	CHO-K1 Ca ag
Cc1cccc(C2(c3cccc(C)c3)CC2C(=O)Nc2ccc([N+](=O)[O-])cc2O)c1 (centres undefined)	26*	-15	25	-11	-3	6
CCCCN1C(=O)C(=O)N(CC(=O)Nc2cc(Cl)ccc2OC)C1=O	-20	28*	-19	-2	1	1
COc1ccccc1CNC(=O)COC(=O)CCN1C(=O)C2CC=CCC2C1=O (centres undefined)	-6	2	-12	2	-2	1
Cc1cccc(NC(=O)CN2C(=O)S/C(=C\c3cc(C)n(C)c3C)C2=O)c1	-8	-7	12	21	-1	4
Cn1c(CCN2CCN(c3ccccn3)CC2)nc2cc(NS(=O)(=O)c3ccc(Cl)cc3)ccc21	9	-24	98*	-9	-1	7
Cc1ccc(-n2nnnc2SCn2nnc3ccccc3c2=O)cc1	-3	-9	25	-2	-3	2
CSc1ccc(CN2CCC(C)(Oc3ccc(-n4ccnc4)cc3)C2)cc1 (centres undefined)	-8	-29	58*	-3	-8	5
O=C1CC(c2ccco2)CC(O)=C1C=NCCN1CCNCC1 (centres undefined)	-6	-13	39*	4	2	0
CSCCC(C(=O)Nc1c(C)cccc1C)N(C)CCc1ccccc1 (centres undefined)	4	6	-7	14	-2	1
CN(Cc1cn[nH]c1-c1ccc(-c2ccccc2)cc1)CC1CCOCC1	-2	3	-9	21	-5	17*
O=C(NCCC(=O)N(Cc1ccco1)Cc1cccs1)c1ccc(Br)cc1	-16	2	-7	0	-4	1
Cc1nc2ccc(NS(=O)(=O)c3c(F)cc(F)cc3Br)cc2s1	1	-15	37*	-21	-1	10
CCN(Cc1ccccc1)C(=O)c1c(-c2ccccc2Cl)noc1C	-4	-3	2	-10	-4	1
COc1ccc2[nH]c3c(NCCC4=CCCCC4)ncnc3c2c1	14	-9	23	-12	0	15*
